# SW480 rerep = induces DNA re-replication in SW480 colon adenocarcinoma cells; SW480 DNA re-replication, Hoechst DNA content imaging, 48 h; Potency, µM (titrated, usually from 46.1 µM), inactives show at the top dose re-replication activation, usual class: activators; hit rate 1.8% among 340,000; AID 624297; also: % of control where 0% means no effect; nearly all actives have a fitted effect of over 55% in size
#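 Cells (250 per well) received 23 nL compound or DMSO by pin tool and were kept 48 hr at 37 C, 5% CO2. Nuclei were then stained with Hoechst for 40 min and scanned for DNA content.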
# KB-V1 cytotox = KB-V1 MDR subline cytotoxicity | KB-V1 MDR cells viability, CellTiter-Glo, 72 h | hit rate 3.4% among 400,000 | Potency, µM (doses to about 46.1 µM), usual class: cytotoxic; also: % is scaled to controls: 0 for no effect and ±100 for the full control effect; nearly all actives have a fitted effect of over 60% in size
#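 Drug-selected KB-V1 cells, grown in DMEM lacking phenol red with 10% FBS, receive compound titrations; after three days at 37 degrees C, surviving cell ATP is quantified by CellTiter-Glo luminescence and responses normalized and curve-fitted.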
# KB-3-1 cytotox = kills parental KB-3-1 adenocarcinoma cells; KB-3-1 viability, CellTiter-Glo ATP luminescence, 72 h; Potency, µM (series often up to 46.1 µM), most hits filed as cytotoxic; hit rate 1.4% among 400,000; AID 1347075; also: % is scaled to controls: 0 for no effect and ±100 for the full control effect; nearly all actives have a fitted effect of over 60% in size
#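 Multi-concentration cytotoxicity screen in KB-3-1 cells grown in DMEM lacking phenol red with 10% FBS. After 72 h at 37 °C with compound, ATP-dependent luminescence was recorded.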
# MCF10A rerep = DNA re-replication induction in MCF 10a cells; Potency, µM (titrated, usually from 46.1 µM), for inactives: at the highest dose activity, positive = re-replication, usual class: activators; MCF 10A DNA re-replication, Hoechst nuclear intensity, 48 h; hit rate 2.9% among 350,000; AID 624296; also: % of control where 0% means no effect; nearly all actives have a fitted effect of over 50% in size
# HT1080 IDH1KD tx = kills HT-1080 cells with IDH1 knockdown; HT-1080 IDH1 knockdown viability, ATP luminescence, 48 h; Potency, µM (top dose mostly 46.1 µM), inactives show at the top dose activity, negative = toxicity, hits mostly cytotoxic; hit rate 2% among 360,000;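 also: 0% = DMSO wells and -100% = cell-free medium wells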
#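 After a 2 h attachment period, IDH1KD HT-1080 cells took pin-transferred compound for 48 h at 37 °C; ATP-based luminescence after 10 min room-temperature reagent incubation reported viability.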
# HT1080-NT tox = kills 2HG-producing HT-1080-NT fibrosarcoma cells | HT-1080-NT fibrosarcoma viability, CellTiter-Glo ATP luminescence, 48 h | Potency, µM (series often up to 46.1 µM), without a hit: top-dose activity, negative = less viability, usual class: cytotoxic | hit rate 1.6% among 360,000;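 also: NT is the 2HG producing partner of a matched IDH1 knockdown line; 0% = DMSO-treated cells and -100% = media-only wells without cells; nearly all actives have a fitted effect of over 55% in size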
#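 Viability of the 2HG-overproducing fibrosarcoma line after 48 hours of compound exposure at 37 degrees C was determined by luminescence with CellTiter-Glo, and concentration-effect curves were then fitted and categorized.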
# * marks the source's active call; other numbers are inactive results; i = inactive; ? = inconclusive; · = no result given; [ ] = remark or other dose. Sampled rows, rich in hits. Any-hit rate of the full collection: about 8%. Calls follow the shape of the dose curve; as a rule, active = well fitted curve in the direction sought with a large enough effect; inconclusive = small, poorly fitted or top-dose-only effect, or another doubt; inactive = no such curve, though single readings can be large; an effect the other way counts as inactive or inconclusive. Potency is read from the fitted curve at half-maximal effect.
SMILES,SW480 rerep,KB-V1 cytotox,KB-3-1 cytotox,MCF10A rerep,HT1080 IDH1KD tx,HT1080-NT tox
CCNC(=O)c1cc2c(c(-c3cccc(-c4ccccc4F)c3)n1)[C@H](CCO)N(C(=O)CC)C2,·,18µM*,?,·,?,?
C=CS(=O)(=O)c1ccc(Oc2ccc(S(=O)(=O)C=C)cc2)cc1,?,?,?,3.3µM*,?,-4%
Cc1ccc(C)c(OC(=O)C2CSC3(C)CCC(=O)N23)c1C (stereo not given),-14%,i,16µM*,0%,-2%,0%
CCc1ccc(S(=O)(=O)Nc2c(C)nc3nc[nH]n3c2=O)cc1,9%,i,i,5%,18%,-1%
O=C(CSc1nc2ccccc2n1Cc1ccc(F)c(Cl)c1)N1CCN(c2ccc(F)cc2)CC1,·,?,i,·,·,·
CCn1c(C)nc2cc(-c3nc4n(n3)Cc3ccccc3-4)ccc21,-14%,?,5.8µM*,17%,1.8µM*,2.1µM*
COc1ccc(Cl)cc1C1=NOC2(CCC2)C(=O)N1Cc1cccc(C#N)c1,·,?,?,·,?,-20%
CCCCC(=O)N(c1ccc(OCC)cc1)C1C=CS(=O)(=O)C1 (stereo not given),1%,i,i,13µM*,9%,-9%
CCn1c2ccccc2c2cc(C3N=C(N)Nc4nc5ccccc5n43)ccc21 (stereo not given),16%,i,i,21µM*,26%,0%
CCn1cc(C(=O)N(C)Cc2ccccc2)c(=O)c2cc(S(=O)(=O)N3CCc4ccccc4C3)ccc21,·,i,i,·,·,·
NNC(=O)c1cc2cc(Oc3ccccc3)ccc2[nH]1,5.8µM*,i,i,?,-21%,-3%
CCOC(=O)C1=C(O)/C(=C/c2cc(OC)c(O)c(OC)c2)SC1=Nc1ccc(OC)cc1,?,i,i,16µM*,-2%,-4%
C=CCNc1ncnc2c1[nH]c1ccc(Cl)cc12,1%,?,8.2µM*,20%,-27%,-1%
O=C(NCCCO)c1cc2ccccc2[nH]1,-17%,i,i,-1%,4%,5%
CC(=O)N1CCc2c(sc(NC(=O)CCS(=O)(=O)c3ccccc3)c2C(N)=O)C1,21µM*,i,?,?,-1%,3%
COc1ccccc1-c1nnc(SC2CCc3ccccc3NC2=O)s1 (stereo not given),5%,5.8µM*,i,-2%,-14%,3%
Cc1cccc(NS(=O)(=O)c2ccc(C(=O)N3CCC3)cc2)c1C,-6%,i,i,1%,-5%,0%
O=C(C1CCCN(S(=O)(=O)c2cccc3nonc23)C1)N1CCN(c2cccc(C(F)(F)F)c2)CC1 (stereo not given),·,i,?,·,·,·
CCOC(=O)C1(C)C=C(Nc2ccc(C(=O)O)cc2)C(=O)N1c1ccc(C(=O)O)cc1 (stereo not given),·,i,i,·,·,·
Cc1cc(C)cc(Nc2nc3ccccc3nc2-n2nc(C)cc2C)c1,·,i,i,·,·,·
Cc1c(C(=O)Nc2ccc3c(c2)OCCO3)oc2ccc(Br)cc12,-1%,21µM*,i,3%,1%,-1%
CCN(CC)CCCNC(=O)c1c(C)oc2ncn(CC(C)C)c(=O)c12,·,i,i,·,·,·
CCc1nc(SCC(=O)N2c3ccccc3CC2C)c2c(C)c(C)sc2n1 (stereo not given),21µM*,i,i,?,?,6.3µM*
Cc1ccc(S(=O)(=O)NCc2ccccc2)cc1C(=O)N1CCN(c2ccccc2)CC1,?,?,15µM*,?,1%,-3%
Cc1ccc(NCC(=O)N/N=C\c2ccc([N+](=O)[O-])o2)cc1,-4%,?,i,5%,1%[9.24 µM],?
SMILES,SW480 rerep,KB-V1 cytotox,KB-3-1 cytotox,MCF10A rerep,HT1080 IDH1KD tx,HT1080-NT tox
COc1cc2ccccc2cc1C(=O)Nc1ccccc1N1CCN(S(C)(=O)=O)CC1,-4%,4.1µM*,i,1%,-13%,3%
O=c1cc(/C=C/c2ccccc2)oc2c1ccc1ccccc12,-5%,?,i,21µM*,-2%,5%
O=C(Nc1ccc(Cl)c(Cl)c1)C1=Cc2ccccc2OC1,3%,i,i,21µM*,?,?
Cc1ccc(OCC(=O)Nc2sc3c(c2C#N)CC(C)(C)NC3(C)C)cc1,3%,i,i,2%,?,21µM*
CCN(C(=O)c1cc2c(Cl)nc3ccccc3c2s1)c1cccc(Cl)c1,·,i,i,·,·,·
O=[N+]([O-])c1ccc(-n2nnnc2-c2ccccc2)c([N+](=O)[O-])c1,5.2µM*,18µM*,i,4.1µM*,?,?
c1ccc2c(-c3nc4ccccc4[nH]3)cccc2c1,·,4.6µM*,21µM*,·,18µM*,?
CCCCNS(=O)(=O)c1ccc2nc(SCC(N)=O)[nH]c2c1,?,i,i,1%,-3%,-13%
COc1cc2c(cc1OC)CN(c1nc(CN3CCOCC3)nc3sc4c(c13)CCC(C)C4)CC2 (stereo not given),?,i,?,?,?,?
Cc1oc2ncn(C)c(=O)c2c1C(=O)Nc1ccccn1,·,?,i,·,·,·
COc1cccc(-c2sc3ccccc3c2-c2ccc(OCCN3CCCCC3)cc2)c1,?,?,?,14%,-15%,-8%
COc1ccc(N2CCN(c3ncnc4c3[nH]c3ccccc34)CC2)cc1,-1%,i,i,6%,-12%,-9%
CC1(C)Cc2cccc(OCC(=O)NCc3ccc(F)cc3)c2O1,3%,15µM*,i,12%,-4%,-3%
O=C(CCCCn1c(=O)[nH]c2ccccc2c1=O)NCCC1=CCCCC1,-1%,16µM*,i,6%,1%,2%
CCOC(=O)c1ccc(NC(=O)c2cn3c4c(ccc(Cl)c4c2=O)OC(C)C3)cc1 (stereo not given),·,?,i,·,·,·
Cc1onc(-c2c(F)cccc2Cl)c1C(=O)OCC(=O)NC(c1ccccc1)c1ccccc1,13%,6.5µM*,i,0%,?,-24%
Cn1c2ccccc2c2nnc(SCCOc3ccccc3)nc21,·,i,?,·,·,·

# Screens deposited in PubChem BioAssay by National Center for Advancing Translational Sciences (NCATS).
